Here are results for 36 molecules from PubChem BioAssay (EPA / NIEHS).

Values joined by “and” are separate entries in the source; they are usually repeats but may differ in a detail not shown here. Equal values may be shown once. More than one record can exist for a structure, and the calls need not agree. Active and inactive are the calls of the source. Rule for the calls: active = hit-call score of the fitted dose curve at least 0.9, where 1 is the maximum; inactive = score below 0.9.

Read-out in the assay: Thrombomodulin, THBD (gene 7056)
Briefly: BSK_3C_Thrombomodulin: BioMAP Diversity Plus: 3C Assay for Thrombomodulin Biomarker Activity (AID 2283029). The note with it: primary human endothelial cells (HUVEC); actives raise or lower the signal. Here is the method: BSK_3C is a cell-based, multiplexed-readout assay that uses umbilical vein endothelium, a human vascular primary cell, with measurements taken at 24 hours after chemical dosing in a 96-well plate.BSK_3C_Thrombomodulin is an assay component measured in the BSK_3C assay. It measures Thrombomodulin antibody related to regulation of gene expression using ELISA technology.Data from the assay component BSK_3C_Thrombomodulin was analyzed into 1 assay endpoint. This assay endpoint, BSK_3C_Thrombomodulin, was analyzed with bidirectional fitting relative to DMSO as the negative control and baseline of activity. Using a type of binding reporter, gain or loss-of-signal activity can be used to understand changes in the signaling as they relate to the gene THBD. Furthermore, this assay endpoint can be referred to as a primary readout, because this assay has produced multiple assay endpoints where this one serves a signaling function. To generalize the intended target to other relatable targets, this assay endpoint is annotated to the gpcr intended target family, where the subfamily is rhodopsin-like receptor.
The levels of cell surface (or secreted, indicated by the prefix "s") biomarker endpoints were measured by ELISA. Overt cytotoxicity to cells in confluent adherent cultures (all systems other than the BT system) was assessed by measuring total protein levels using sulforhodamine B (SRB) staining in parallel cultures at the time of biomarker measurements, indicated as SRB endpoints. For proliferation assays for adherent cell types, individual cell types are cultured at sub-confluence and relative cell numbers quantified by SRB staining at time points optimized for each system (48 h: 3C and CASM3C systems; 72 h: BT and HDF3CGF systems; 96 h: SAg system). SRB was performed by staining cells with 0.1% SRB after fixation with 10% TCA and reading wells at 560 nm.Viability and proliferation of PBMC (T cells) was quantified by Alamar Blue reduction for the SAg and BT systems. For PBMC viability (referred to as PBMC Cytotoxicity within the assay endpoint names), cells were plated (75,000/well in a 96-well plate) and then chemical samples added for 1 h before addition of activators, SEB and TSST-1 (20 ng/mL final concentration each). Cells were incubated for 90 h. Then, Alamar Blue (20 uL/well) (Invitrogen, Cat DAL1100) was added for 6 h, and the plates were read with a fluorescence microplate reader at 546/580 nm (excitation/emission). For PBMC proliferation, cells were plated and activated as above but incubated for only 16 h prior to addition of Alamar Blue. Plates were read after 6 h.
Consider `CC(CCl)OP(=O)(OC(C)CCl)OC(C)CCl` (stereo unspecified), for which the outcome was inactive. Turning to `FC(F)(F)C(F)(F)C(F)(F)C(F)(F)CCI`, the outcome was inactive. On to `CCc1c(Br)c(Br)c(Br)c(Br)c1Br`, for which the outcome was inactive. As to `CS(C)(=O)=O`, the result was inactive.

Regarding `C=CC(=O)OCC(F)(F)C(F)(F)C(F)(F)C(F)(F)C(F)(F)C(F)(F)C(F)(F)F`, the result was inactive. Regarding `N=C(N)C(F)(F)C(F)(F)C(F)(F)C(F)(F)C(F)(F)C(F)(F)C(F)(F)F`, the result was inactive. `O=C(O)C(F)(F)C(F)(F)C(F)(F)F`: the outcome was inactive. Same read-out and setting: the value for `O=C(Cl)C(F)(F)C(F)(F)C(F)(F)C(F)(F)C(F)(F)C(F)(F)C(F)(F)C(F)(F)F` was “inactive”; that for `FC(F)(F)C(F)(F)C(F)(F)C(F)(F)C(F)(F)C(F)(F)C(F)(F)C(F)(F)F` was “inactive”.

For `O=S(=O)(OCC(F)F)C(F)(F)F`, the outcome was inactive.

Regarding `C=CC(F)(F)C(F)(F)C(F)(F)C(F)(F)C(F)(F)C(F)(F)C(F)(F)C(F)(F)F`, the outcome was inactive. For orientation: AC50 means the concentration at which the activity in the assay is half-maximal. For the molecule `CC(C)(C)C(=O)CC(=O)C(F)(F)C(F)(F)C(F)(F)F`, the AC50 is 41.2 µM (active) and 47.3 µM (active). For `C=C(C)C(=O)OCC(F)(F)C(F)(F)C(F)(F)F`, the outcome was inactive. `CCCCCCCCC(F)(F)C(F)(F)C(F)(F)C(F)(F)C(F)(F)C(F)(F)F`: the outcome was inactive.

`CCCCCCOC(=O)c1ccccc1O`: the outcome was inactive. On the same count and under the same terms, for `OCCCC(F)(F)C(F)(F)C(F)(F)F` the value was “inactive”. `O=C(O)C(F)(F)C(F)(F)C(F)(F)C(F)(F)C(F)(F)C(F)(F)C(F)(F)C(F)(F)C(F)(F)C(F)(F)C(F)(F)C(F)(F)F`: the AC50 was 0.928 µM (active) and the outcome was inactive. For `FC(F)(F)C(F)(F)C(F)(F)C(F)(F)C(F)(F)C(F)(F)C(F)(F)I`, the outcome was inactive. `O[Si](c1ccccc1)(c1ccccc1)c1ccccc1`: the result was inactive.

In the case of `FC(F)(I)C(F)(F)C(F)(F)C(F)(F)I`, the result was inactive. For `CCCCNc1ccccc1`, the result was inactive. `O=C(CC(=O)C(F)(F)C(F)(F)F)C(F)(F)F`: the outcome was inactive. For `OCC(F)(F)C(F)(F)C(F)(F)C(F)(F)C(F)(F)C(F)F`, the outcome was inactive. Take `FC(F)(F)C(F)(F)C(F)(F)C(F)(F)C(F)(F)C(F)(F)C(F)(F)Br`: the result was inactive and the AC50 was 1.29 µM (active). Regarding `CCc1ccc(C(c2ccc(CC)cc2)C(Cl)Cl)cc1`, the outcome was inactive. For `C=CC/C=C/C/C=C/C/C=C/C`, the outcome was inactive.

Take `Cc1ccc(S(=O)(=O)OCC(F)(F)C(F)(F)C(F)(F)C(F)(F)C(F)(F)C(F)F)cc1`: the outcome was inactive. Regarding `CCCCCCC(C)OC(=O)CCCCC(=O)OC(C)CCCCCC` (stereo unspecified), the result was inactive.

For `Oc1ccc(Nc2ccccc2)cc1`, the outcome was inactive.

Regarding `O=C(O)C(F)(F)C(F)(F)OC(F)(F)F`, the result was inactive.

As for `C=CC(F)(F)C(F)(F)C(F)(F)C(F)(F)C(F)(F)C(F)(F)C(F)(F)C(F)(F)C=C`, the result was inactive. Take `O=C(O)C(F)(F)C(F)(F)C(F)(F)C(F)(F)F`: the result was inactive and the AC50 was 31.2 µM (active). As to `O=C(O)C(F)(F)C(F)(F)F`, the result was inactive. Consider `CCO[Si](CCC(F)(F)C(F)(F)C(F)(F)C(F)(F)C(F)(F)C(F)(F)F)(OCC)OCC`, for which the concentration at half-maximal activity (AC50) was 0.638 µM (active) and the result was inactive. Consider `O=C(O)C(F)(F)C(F)(F)C(F)F`, for which the outcome was inactive. For the molecule `NC(=O)C(F)(F)C(F)(F)C(F)(F)C(F)(F)F`, the result was inactive and the AC50 is 38.8 µM (active).
